High-throughput results as filed in PubChem.
DT40 TDP1 no CPT: qHTS for Inhibitors of human tyrosyl-DNA phosphodiesterase 1 (TDP1): qHTS in cells in absence of CPT. DT40 Tdp1-/- hTDP1 cells, no CPT, ATP luminescence, 48 h. AID 686978, 2013. Potency, µM (series often up to 46.2 µM), actives largely listed as inhibitors. 420,000 tested, 15% active; also: nearly all actives have a fitted effect of over 55% in size
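Growth of hTDP1-complemented DT40 Tdp1-knockout cells is measured by ATP luminescence after at least 48 hr compound exposure at 37 °C, with DMSO substituting for the 20 nM CPT used in the parallel screen.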
TDP1 cell CPT: DT40-hTDP1 cell growth loss with CPT | 420,000 tested, 12% active | Potency, µM (top dose mostly 46.2 µM), actives largely listed as inhibitors | chicken DT40 Tdp1-/-;hTDP1 cells + 20 nM CPT, ATP luminescence, 48 h; also: nearly all actives have a fitted effect of over 55% in size
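Chicken DT40 Tdp1-/- cells stably complemented with human TDP1 were seeded at 400 cells/well in medium containing 20 nM camptothecin, exposed to pin-transferred compounds, and grown at 37 °C for at least 48 hr. Viability was read as ATP luminescence.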
IL1B secr inh: inflammasome signaling inhibition, IL-1 beta readout | 360,000 tested, 4.7% active | activity change, % at 57.5 µM | AID 743279 | THP-1 LPS/ATP IL-1B secretion, AlphaLISA, 16 h; active compounds read low; in the data active = activity change below about -50%; inconclusive = mostly about -30% to -49%
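Secreted IL-1B measured by AlphaLISA bead assay after 16 h compound exposure of THP-1 cells; compounds (final up to 57.5 uM) added 1 h before LPS (250 ng/mL) and ATP (1.25 mM) stimulation; lower signal means less secretion.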
Six1-Eya2 blk: inhibitors of human Six1/Eya2 interaction; Q15475+O00167; AID 651725; activity change, % (no concentration beside the values); 360,000 tested, 0.56% active; AlphaScreen GST-Six1/His-Eya2 binding, biochemical; active compounds read low; in the data active = activity change below about -65%; inconclusive = mostly about -30% to -63%
Target sequence (O00167 whole entry, looked up): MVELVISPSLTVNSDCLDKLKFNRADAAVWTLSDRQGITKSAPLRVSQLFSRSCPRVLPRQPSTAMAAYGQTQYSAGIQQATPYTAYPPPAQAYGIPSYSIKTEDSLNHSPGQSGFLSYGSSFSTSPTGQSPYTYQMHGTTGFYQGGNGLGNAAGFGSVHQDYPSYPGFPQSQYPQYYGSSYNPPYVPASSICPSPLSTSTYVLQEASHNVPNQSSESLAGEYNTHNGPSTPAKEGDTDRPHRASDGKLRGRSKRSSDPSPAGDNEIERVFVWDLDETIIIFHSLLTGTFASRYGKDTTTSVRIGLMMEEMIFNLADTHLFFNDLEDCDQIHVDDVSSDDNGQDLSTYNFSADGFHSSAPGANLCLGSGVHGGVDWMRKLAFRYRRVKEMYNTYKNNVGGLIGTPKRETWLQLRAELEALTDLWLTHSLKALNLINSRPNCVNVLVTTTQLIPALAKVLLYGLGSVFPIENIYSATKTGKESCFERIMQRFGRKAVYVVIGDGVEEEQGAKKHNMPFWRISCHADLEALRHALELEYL
Target sequence (Q15475 whole entry, looked up): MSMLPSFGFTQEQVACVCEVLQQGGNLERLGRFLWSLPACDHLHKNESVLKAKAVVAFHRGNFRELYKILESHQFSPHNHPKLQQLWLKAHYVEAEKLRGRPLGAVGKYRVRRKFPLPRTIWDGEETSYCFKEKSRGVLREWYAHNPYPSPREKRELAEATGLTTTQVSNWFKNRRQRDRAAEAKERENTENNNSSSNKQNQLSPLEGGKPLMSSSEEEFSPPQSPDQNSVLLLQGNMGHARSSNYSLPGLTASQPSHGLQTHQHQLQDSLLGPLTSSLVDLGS
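Six1/Eya2 binding was read as AlphaScreen signal after compounds were pinned into GST-Six1 plus His-tagged Eya2 (5X stock 250/500 nM) in pH 8.0 Tris/NaCl/TCEP buffer, beads added, then incubated 1 h, 37 C, dark.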
CtBP-E1A blk: CtBP/E1A binding inhibition. AlphaScreen GST-E1A/His-CtBP binding, 1536-well; active compounds read low. activity change, % (test concentration not listed). 340,000 tested, 0.49% active. AID 651724; in the data active = activity change below about -65%; inconclusive = mostly about -30% to -63%
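In 5 uL wells, 23 nL compound meets equimolar GST-E1A and His-CtBP (5X stock 125 nM each) for 2 h, 37 °C. Beads (5X, 50 ug/mL) then 1 h, 37 °C, dark.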
TDP1 block: inhibitors of human tyrosyl-DNA phosphodiesterase TDP1 | Q9NUW8 | recombinant TDP1, AlphaScreen DNA substrate cleavage | Potency, µM (highest dose often 130 µM), hits mostly inhibitors | 350,000 tested, 0.28% active | AID 485290; also: nearly all actives have a fitted effect of over 40% in size
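Signal: AlphaScreen proximity between streptavidin donor and anti-FITC acceptor beads on intact substrate. Reaction: Tdp1 1 nM, substrate 15 nM final, 5 min RT after 15 min compound preincubation.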
Hits are given with their value; 0 = inactive; ? = inconclusive; - = no result given. Shown are actives, neighbours in structure and some others; about 18% of the full set was active somewhere. Unless noted, calls follow the shape of the dose curve; as a rule, active = well fitted curve in the direction sought with a large enough effect; inconclusive = small, poorly fitted or top-dose-only effect, or another doubt; inactive = no such curve, though single readings can be large; an effect the other way counts as inactive or inconclusive.

SMILES	DT40 TDP1 no CPT	TDP1 cell CPT	IL1B secr inh	Six1-Eya2 blk	CtBP-E1A blk	TDP1 block
O=S(=O)(NCCNCC=Cc1ccc(Br)cc1)c1cccc2cnccc12	14µM	10µM	-	-	-	-
CC(OC(=O)c1ccc2ncsc2c1)C(=O)NCc1ccccc1 (centres undefined)	-	-	-	-	-	0
COc1cc2oc3cc(C#Cc4ccc(N)cc4)ccc3c(=O)c2cc1OC	16µM	16µM	-61	0	0	-
C[n+]1cccc2cccc([O-])c21	0	0	0	0	-	40µM
CC1Sc2ccc(S(=O)(=O)N3CCC(C(=O)N(C)Cc4ccco4)CC3)cc2NC1=O (centres undefined)	?	15µM	0	0	0	0
Cc1cccc(-n2c(C)cc(/C=C3/C(=N)N4C(c5ccccc5)=CSC4=NC3=O)c2C)c1	21µM	?	0	0	0	0
Cc1ccc(S(=O)(=O)N2[C@@H](c3ccccc3F)C(C(=O)O)=CC[C@H]2c2ccc(Cl)c(Cl)c2)cc1	?	0	0	0	0	0
CCc1cccc(C)c1NC(=O)CCS(=O)(=O)c1ccc2c(c1)oc(=O)n2C	15µM	?	-	-	-	0
CC(=O)C1=NN(c2ccccc2)C(c2ccc3c(c2)OCO3)N1c1ccccc1 (centres undefined)	?	?	0	0	0	0
COc1ccc(N=C2S/C(=C\c3ccco3)C(=O)N2CC(C)C)cc1	0	0	0	0	0	0
O=C(Oc1ccc(OC(=O)c2ccco2)c(S(=O)(=O)c2ccc(Cl)cc2)c1)c1ccco1	16.4µM	0	0	0	0	0
O=S(=O)(NC1c2cccc3cccc(c23)C1N1CCN(CCO)CC1)c1ccccc1 (centres undefined)	15µM	?	0	0	0	0
COc1ccc(C(=O)CSC2=NS(=O)(=O)c3cc(Cl)ccc3N2)cc1	0	?	0	0	0	0
COc1ccc(-c2oc3ccc(-c4cc(OC)c(OC)c(OC)c4)cc3c2C#Cc2ccccn2)cc1	?	18µM	0	0	0	0
Cc1nc2cc(NC(=O)Nc3cccc([N+](=O)[O-])c3)ccc2n1C	0	0	0	0	0	-
Cc1cccc(N2C(=O)C(CC(=O)Nc3cccc(F)c3)N(Cc3cccs3)C2=O)c1 (centres undefined)	18µM	?	-	-	-	0
COC(=O)N/N=C/c1cn(Cc2ccc(F)cc2)c2ccccc12	?	0	0	0	0	-
C=CCN(C(=O)C1CSC2(C)CCC(=O)N12)c1nc(-c2ccccc2)cs1 (centres undefined)	23µM	18µM	0	0	0	-
CCCCOc1c(Br)cc(CNCCCN2CCOCC2)cc1OC	13µM	?	-66	0	0	0
Cc1ccc(/C(N)=N/OC(=O)Cc2ccccc2)cc1	0	0	0	0	0	0
CCN1C(C(=O)c2ccccc2)=C(OC(=O)COc2ccccc2)c2ccccc2S1(=O)=O	16µM	?	-	-	-	0
CCCCn1c(N)c(N(CCOC)C(=O)c2cc3ccccc3cc2OC)c(=O)[nH]c1=O	0	0	0	0	0	0
Cc1ccc(NC(=S)N=Nc2c(O)n(C)c3ccc(S(=O)(=O)N4CCOCC4)cc23)cc1	2.59µM	2.59µM	0	0	0	0
COc1ccc(CN(Cc2ccccc2)C(=O)c2ccccc2O)cc1	-	-	-	-	-	11µM
CCOC(=O)c1c(S(=O)(=O)NCC(=O)Nc2cc(C)ccc2C)c(C)n(C)c1C	0	0	0	0	0	0
SMILES	DT40 TDP1 no CPT	TDP1 cell CPT	IL1B secr inh	Six1-Eya2 blk	CtBP-E1A blk	TDP1 block
CCn1c2ccccc2c2cc(N=C3SC(CC(=O)Nc4ccccc4OC)C(=O)N3C)ccc21 (centres undefined)	25.9µM	?	0	0	0	0
COc1cc(CNC(C)c2ccccc2)cc(Br)c1OCc1ccccc1 (centres undefined)	9.2µM	0	-87.7	0	0	-
COc1cccc(N/C(SCc2cccc([N+](=O)[O-])c2)=C(/C#N)C(=O)NCc2cccs2)c1	16µM	?	-55	0	0	0
COc1ccc(-c2cc(=O)c3c(OC)c(OC)c(OC)c(OC)c3o2)cc1OC	20.6µM	20.6µM	0	0	?	0
Cc1c2cnn(CC(=O)NCc3ccc(F)cc3)c(=O)c2c(C)n1Cc1ccccc1F	16µM	?	-	-	-	0
O=C(CSc1nnc(-c2cnccn2)n1Cc1ccco1)c1ccccc1	0	0	0	0	0	0
Cc1cccc(N/C(N)=N/c2nc(CSc3ccc(Cl)cc3)cc(=O)[nH]2)c1	9.2µM	8.2µM	0	0	-	0
CCCn1c(=N)c(S(=O)(=O)c2ccc(F)cc2)cc2c(=O)n3cccc(C)c3nc21	0	?	0	0	0	0
COc1ccc(-c2cccc3c2NC(=O)C3=O)cc1OC	14.6µM	18.4µM	0	0	0	0
COc1ccc(/C=C(/NC(=O)c2ccc(C)cc2)C(=O)NCc2ccncc2)cc1	0	0	0	0	0	0
CC1CCN(S(=O)(=O)c2cc(C(=O)N3CCN(c4ccccc4F)CC3)n(C)c2)CC1	?	?	-	-	-	0
CCOC(=O)C1=CCN(S(=O)(=O)c2ccccc2Cl)C1c1cccc(F)c1 (centres undefined)	?	?	0	0	0	-
CCOC(=O)c1c(C)oc2nc(C)nc(Nc3ccc(C)c(Cl)c3)c12	0	0	-	-	-	0
CCCCN(C)S(=O)(=O)c1ccc(C(=O)N=c2sc3cc(NC(C)=O)ccc3n2C)cc1	0	?	0	0	0	0
CC1(C)CC2CC(C)(CN2S(=O)(=O)c2ccc(F)cc2F)C1 (centres undefined)	5.8µM	?	0	0	0	0
CCOc1ccccc1OCCOCCOc1ccccc1[N+](=O)[O-]	10µM	0	0	0	0	0
Cc1ccc(C)c2[nH]c(=O)c(CN(CCN3CCOCC3)Cc3nnnn3CC3CCCO3)cc12 (centres undefined)	0	0	0	0	0	0
CCOc1ccccc1NC(=O)COc1ccc2ccc(=O)oc2c1	0	0	0	0	0	-
CN1CCN(NC(=O)c2cn(-c3ccccc3)nc2-c2cccc(Br)c2)CC1	?	?	-136	0	0	0
CC(=O)c1ccc(OCC(O)CN2CCc3ccccc3C2)cc1 (centres undefined)	?	0	0	0	0	-
Cc1ccc(-n2cc(-c3ccccc3)c3c(NC4CCCC4)ncnc32)cc1	23µM	?	-	-	-	0
CC(=O)OCC1OC(n2cnc3c(=O)[nH]cnc32)C(OC(C)=O)C1OC(C)=O (centres undefined)	0	0	-	-	-	0
CN(C)c1ncc2nc(-c3cccs3)c(=O)n(C[C@H]3CCCO3)c2n1	0	0	-	-	-	-
COc1ccc(NC(=O)c2cccnc2C(=O)O)c(OC)c1	0	0	0	0	0	0
COc1ccc(NC(=O)c2ccc3c(c2)c(C)c(C)n3Cc2ccc(F)cc2)c(OC)c1	20.6µM	18.4µM	-	-	-	0
O=C(Cn1nc(-c2ccccc2Cl)ccc1=O)Nc1ccccc1-c1ccccc1	18.4µM	?	0	0	0	0
